Data reported in ChEMBL document CHEMBL3988442, “University of Dundee, Small-Polar-MMV Screening Library” (2021).
In all, about 85,000 compounds went through this assay and about 440 (0.52%) showed an effect of 50% or more. Only a selection was taken, and strong results are over-represented in it overall.

Test: In vitro enzyme assay to detect hydrolysis of chlorophenol red-beta-D-[…] directly proportional to the number of Toxoplasma stably expressing beta-galactosidase
Assay type: functional, organism-based, Toxoplasma gondii
Parameters: scale not given: in the data most compounds retested in dose-response had high values

Q: With COC1CCN(CC(=O)Nc2ccc(C(N)=O)cc2)C1 (stereo unspecified) as the compound, how does the “Percent Effect” value (50 µM) read?
A: -13.26%

Q: Which “Percent Effect” value (50 µM) does the source give for O=C(NCc1cccc(Cl)c1)c1cnns1 here?
A: -15.41%

Q: With NC(=O)CC1CCCCN1c1ccc(C(F)(F)F)cn1 (stereo unspecified) as the compound, how does the “Percent Effect” value (50 µM) read?
A: -10.18%

Q: Which “Percent Effect” value (10 µM) does the source give for Fc1ccc(CN2CCn3cc(Cn4cccn4)nc3C2)cc1.O=C(O)C(F)(F)F here?
A: 6.807%

Q: For CC(C)(CNC(=O)c1c[nH]nn1)c1cccc(F)c1, which “Percent Effect” value (50 µM) is on record?
A: -9.623%

Q: With CCNC(=O)C1CCN(C(=O)Cc2cccc(O)c2)C1 (stereo unspecified) as the compound, how does the “Percent Effect” value (50 µM) read?
A: -5.389%

Q: With CCCOc1cccc(NCC(=O)N2CCNC2=O)c1 as the compound, how does the “Percent Effect” value (50 µM) read?
A: 1.752%

Q: Which “Percent Effect” value (10 µM) does the source give for N#Cc1ccc(CN2CCNC(=O)C2c2cccs2)cc1 (stereo unspecified) here?
A: 7.265%

Q: With CC(=O)NCCCS(=O)(=O)c1ncccc1Cl as the compound, how does the “Percent Effect” value (50 µM) read?
A: 60.86%

Q: With CNC(=O)NCc1cccnc1OC1CCCC1 as the compound, how does the “Percent Effect” value (50 µM) read?
A: 56.84%

Q: For NCC(CO)Cc1ccsc1 (stereo unspecified), which “Percent Effect” value (50 µM) is on record?
A: -1.079%

Q: Which “Percent Effect” value (50 µM) does the source give for CCN(CC)C(=O)c1ccccc1N(C)S(C)(=O)=O here?
A: -4.295%

Q: Which “Percent Effect” value (50 µM) does the source give for c1ccc(COCc2nc(C3CCCNC3)no2)cc1 (stereo unspecified) here?
A: -2.705%

Q: With CN1CCN(Cc2nccn2C)[C@H]2CS(=O)(=O)C[C@H]21 as the compound, how does the “Percent Effect” value (50 µM) read?
A: 0.771%

Q: With CNCC(=O)Nc1cc(F)cc(F)c1 as the compound, how does the “Percent Effect” value (50 µM) read?
A: 12.71%

Q: For O=C(NC1CCCc2[nH]c(=O)ccc21)c1cc(Br)c[nH]1 (stereo unspecified), which “Percent Effect” value (50 µM) is on record?
A: 33.46%

Q: With NC(=O)c1cc(N2CCCC2)nc2ccccc12 as the compound, how does the “Percent Effect” value (50 µM) read?
A: 2.977%

Q: For O=C(NCCSCc1ccco1)c1cccnc1O, which “Percent Effect” value (50 µM) is on record?
A: -3.309%

Q: Which “Percent Effect” value (50 µM) does the source give for NC1CCN(C(=O)Nc2ccccc2)C1 (stereo unspecified) here?
A: 93.84%

Q: For O=S(=O)(NCCC(O)c1cccs1)c1ccccc1 (stereo unspecified), which “Percent Effect” value (10 µM) is on record?
A: 0.7722%

Q: With Cc1ccccc1CNC(=O)N(C)Cc1nnc[nH]1 as the compound, how does the “Percent Effect” value (50 µM) read?
A: -3.326%

Q: For COc1ccc(C2NC(=O)c3cccnc3N2)cc1F (stereo unspecified), which “Percent Effect” value (50 µM) is on record?
A: 6.983%

Q: Which “Percent Effect” value (50 µM) does the source give for N#Cc1ccc(-n2nccc2N)cc1 here?
A: 92.39%

Q: With CNc1ncc2c(n1)CN(C1CCCC1)C2=O as the compound, how does the “Percent Effect” value (10 µM) read?
A: 52.32%

Q: With CC1CCCN(CCCN)C1 (stereo unspecified) as the compound, how does the “Percent Effect” value (50 µM) read?
A: 8.539%

Q: For OCCNc1nccc(-c2c[nH]nc2-c2ccco2)n1, which “Percent Effect” value (10 µM) is on record?
A: 54.25%

Q: Which “Percent Effect” value (50 µM) does the source give for Cn1nccc1C(=O)NC1CCc2ccccc2OC1 (stereo unspecified) here?
A: 1.645%

Q: For Clc1ccc2nc(N3CCC(NCCCC4CCOC4)CC3)sc2c1 (stereo unspecified), which “Percent Effect” value (10 µM) is on record?
A: -1.385%

Q: Which “Percent Effect” value (50 µM) does the source give for COc1c(CNCCCNS(C)(=O)=O)c(C)nn1C here?
A: -17.44%

Q: For O=C(NCCSCc1cccc(Cl)c1)C1CNCCO1 (stereo unspecified), which “Percent Effect” value (50 µM) is on record?
A: 4.575%

Q: For OC1CCN(c2ccnc(NCCN3CCc4ccccc4C3)n2)C1 (stereo unspecified), which “Percent Effect” value (10 µM) is on record?
A: -7.659%

Q: For NCC(O)c1cccc2ccccc12 (stereo unspecified), which “Percent Effect” value (50 µM) is on record?
A: 36.71%

Q: With Cc1cc(-c2nc(-c3cccc(CN4CCOCC4)c3)no2)no1 as the compound, how does the “Percent Effect” value (10 µM) read?
A: 8.772%

Q: Which “Percent Effect” value (50 µM) does the source give for NC(=O)c1cncc(-c2ccc(F)cc2Cl)c1 here?
A: 3.051%

Q: With N#CCCCn1ccccc1=O as the compound, how does the “Percent Effect” value (50 µM) read?
A: -0.4771%

Q: With CN(C)C(=O)CNC(CC(F)(F)F)c1ccc(F)cc1 (stereo unspecified) as the compound, how does the “Percent Effect” value (10 µM) read?
A: 4.779%
